The record followed here is PubChem BioAssay (NCI).

Compounds without any hit were thinned out: in the full panel of roughly 83,000, 20% have a hit.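 Single-dose data. Exposure time 48 hours. Values below 10 considered active.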 A number with no mark means an inactive call. Calls of active or inactive are those of the source.

The subject of this test is HL-60(TB) leukemia. Briefly: NCI-60 one-dose screen, 48 h (100 = growth as untreated, 0 = no growth, -100 = all killed). The note with it: 10 µM unless noted.

`O=C1C(c2ccccc2)C2C=CC(C2)N1O` (stereo not drawn): the growth is 93%.
The value for `COc1cc(-c2cc(-c3ccc(Nc4ccnc5cc(Cl)ccc45)cc3)nc(N3CCOCC3)n2)cc(OC)c1OC` was 68.2%; that for `O=C(Nc1ccc(C(=O)/C=C/c2ccc(N3CCOCC3)cc2)cc1)Nc1ccc([N+](=O)[O-])cc1` was 70.6%.
Turning to `Clc1ccc(-c2nnc(COc3ccccc3Cl)o2)cc1`, the growth is 120%.
The value for `CCN(CC)CCN1C(=O)c2cccc3c(/C=C/CN4C(=O)c5cccc6cccc(c56)C4=O)ccc(c23)C1=O` was 83.4%; that for `CC(C)CC(NC(=O)CN(Cc1ccccc1)S(C)(=O)=O)C(=O)O` (stereo not drawn) was 94.8%.
Regarding `CCCc1n(Cc2ccc3ccccc3c2)c2ccccc2[n+]1Cc1ccc2ccccc2c1`, the growth was -64.2% (active).
The value for `Cn1c(=O)c2c(-c3ccccc3F)n(-c3ccc4c(c3)OCO4)cc2n(C)c1=O` was 90.2%; that for `CN(C)CCNc1nc2ccccc2c2c1c1c(n2Cc2ccccc2)-c2ccccc2C1=O` was -85% (active).
The value for `COc1ccc2c3c(c4ccccc4cc13)C(=O)N(CCN(C)CCN)C2=O` was -58.1% (active); that for `O=C(N/N=C/c1ccccc1O)c1ccccc1` was 11.4%; that for `CCN(CC)CCSC(=O)C(O)(c1ccccc1)C1CCCC1` (stereo not drawn) was 94%.
Consider `C=C(C)[C@@H]1CC[C@]2(C(=O)O)CC[C@]3(C)[C@H](CC[C@@H]4[C@@]5(C)C[C@@H](CC#Cc6ccc(Br)cc6)C(=O)C(C)(C)[C@@H]5CC[C@]43C)[C@@H]12`, for which the growth was 47.7%.
Then `O=C/C=C/c1ccc([N+](=O)[O-])cc1`, with 106%.
Then `Nc1ccc2c(c1)C(=O)NC2=O`, with 71.1%; and `CCNc1ncnc2c1cnn2C1CCCO1` (stereo not drawn), with 92.5%; and `CCN(CC)CC(O)c1cc(-c2ccc(Cl)cc2)nc2cc(Cl)ccc12` (stereo not drawn), with 17.9%.
Turning to `COc1ccc(C(=O)/C(=N/Nc2ccccc2)c2ccc(OC)cc2)cc1`, the growth is 88.4%.
The value for `C=C(C)[C@@H]1CC[C@]2(C(=O)NC3CCCCC3)CC[C@]3(C)[C@H](CC[C@@H]4[C@@]5(C)CCC(=O)C(C)(C)[C@@H]5CC[C@]43C)[C@@H]12` was 76.6%; that for `COc1cccc(-c2nn(-c3ccccc3)cc2-c2ccnc(-c3cccnc3)c2)c1` was 56.8%; that for `O=C(N/N=C/c1ccccc1O)c1ccccc1Nc1ccnc(C(F)(F)F)c1` was 7.92% (active).
As to `O=[N+]([O-])c1ccc([I+]c2ccccc2)cc1`, the growth is 21.5%.
The value for `Cc1ccc(/C(C#N)=C/c2ccc3c(c2)OCO3)cc1` was 67.5%.
As for `Nc1ccccc1NC(=O)CCCCCCC(=O)Nc1ccc2c(c1)/C(=C/c1ccc[nH]1)C(=O)N2`, the growth is -10.2% (active).
The value for `Nc1ccc(-c2cccs2)cc1NC(=O)c1ccc(CCCC(=O)Nc2ccc(C3CC3N)cc2)cc1` (stereo not drawn) was 66%; that for `Cc1ccc(-c2cc(-c3ccc(C)cc3)nc(N3CCN(CCNc4ccnc5cc(Cl)ccc45)CC3)n2)cc1` was 0.0538% (active); that for `O=C(Nc1nc(Cl)nc(Nc2ccc(N3CCOCC3=O)cc2)n1)c1ccc(Cl)s1` was 68.7%.
In the case of `COC(=O)c1ccc2[nH]c(O)c(C(=Nc3ccc(N(C)C(=O)CN4CCN(C)CC4)cc3)c3ccc([N+](=O)[O-])cc3)c2c1`, the growth is 11.6%.
The value for `CN[C@@H](CCCNC(N)=NC/C=C(/C)CCC=C(C)C)C(=O)N(C)[C@@H](CCCNC(N)=NCC=C(C)C)C(=O)N[C@H](C)[C@H](OS(=O)(=O)O)c1ccc(OS(=O)(=O)O)c(COS(=O)(=O)O)c1` was 83.5%.
The value for `CCc1ccc(CCN2C(=O)c3ccccc3C2=O)nc1` was 120%; that for `O=C1Nc2ccc(Br)cc2C1=O` was 99.6%; that for `CCOC(=O)c1c(C)nc2c(c1N)CC(=O)N2Cc1cc(OC)c(OC)c(OC)c1` was 18.8%.
The value for `O=C(N=Nc1c(O)[nH]c2ccccc12)Nc1ccc(Cl)cc1` was 38.9%; that for `COc1cc(O)c2c(=O)c3c(CC=C(C)C)cc(OC)c(O)c3oc2c1` was -15.9% (active); that for `C#Cc1cccc(Oc2ccc(NC(=O)CCl)cc2)c1` was 0.122% [8.25 µM] (active).
Regarding `CCOC(=O)c1ccc2c(c1)nc(-c1ccc(OCc3ccccc3)c(OC)c1)n2-c1cc(C(C)(C)C)[nH]n1`, the growth is 81.6%.
On to `CCN(CC)CCOC(=O)N1c2ccccc2Sc2ccccc21`, for which the growth was 88.1%.
The value for `CCN1CCN(C(=O)[C@]23CC[C@@H](C)[C@H](C)[C@@H]2C2=CC[C@@H]4[C@@]5(C)C/C(=C/c6cccnc6)C(=O)C(C)(C)[C@@H]5CC[C@@]4(C)[C@]2(C)CC3)CC1` was -38.2% (active); that for `O=[N+]([O-])c1ccc(-c2cc3c(Nc4ccc(Cl)c(C(F)(F)F)c4)ncnc3s2)cc1` was -41.3% (active); that for `CCCCOc1nc2ccc(Cl)cc2cc1/C=C/C(=O)/C=C1/CC(c2cc3cc(Cl)ccc3nc2OCCCC)Nc2ccccc2N1` (stereo not drawn) was 101%.
Then `CCN1CCN(CC(=O)Nc2nc3ccc(NCc4ccc(Br)cc4)cc3s2)CC1`, with 20.1%; and `Nc1nc2ncc(CNc3ccc(C(=O)NC(CCC(=O)NC(CCC(=O)NC(CCC(=O)NC(CCC(=O)NC(CCC(=O)O)C(=O)O)C(=O)O)C(=O)O)C(=O)O)C(=O)O)cc3)nc2c(=O)[nH]1` (stereo not drawn), with 93.5%; and `COc1cc(C(=O)c2cc(C)c3[nH]c4ccc(O)cc4c3c2C)cc(OC)c1OC`, with -13.7% (active).
Then `O=C1CCCCCCCCC(O)C(O)CCCC(c2cccs2)O1` (stereo not drawn), with 77.9%; and `O=[N+]([O-])c1ccc(N=Nc2c(Cl)cc(O)cc2Cl)cc1`, with -31.9% (active).
As for `Nc1nc(Cl)cc(Cl)n1`, the growth was 74.2%.
The value for `O=c1cc(CSc2nnc(-c3ccccc3)n2-c2ccc(F)cc2)c2ccc3ccccc3c2o1` was 99.5%; that for `O=C(Nc1nc(-c2ccc(Br)cc2)cs1)c1cc(-c2ccc(Br)cc2)nc2ccc(Cl)cc12` was 96.6%; that for `CCOC(C)=N` was 78.7%.
Then `O=C(N/N=C/c1ccc([N+](=O)[O-])cc1)c1ccccc1Nc1ccnc(C(F)(F)F)c1`, with 78.4%; and `CCCCCCOc1ccc(/C=C/C(=O)c2ccc(B(O)O)cc2)cc1`, with 18.5%.
Then `CC(C)Nc1ccc(Nc2ccc(NC(C)C)cc2)cc1`, with 22.1%; and `CCOC(=O)c1[nH]c2cc(Cl)ccc2c1[C@@H](C(=O)NC(C)(C)C)N(CC)C(=O)CCCCC#Cc1cccc2c1CN(C1CCC(=O)NC1=O)C2=O` (stereo partly drawn), with -7.29% (active); and `CN(C)c1ccc(-c2ccc3c(c2)c(-c2ccccc2)nc(=O)n3C)cn1`, with 43.5%.
In the case of `C[C@@H](C[C@H](CC1CC1)c1ccccc1)c1ccc2ccccc2c1`, the growth is 107%.
Regarding `NC(=O)c1ncn([C@@H]2O[C@H](CO)[C@@H](O)[C@H]2O)n1`, the growth was 109%.
Then `CC1(C)CC[C@]2(c3nnc(-c4ccncc4)o3)CC[C@]3(C)C(=CC[C@@H]4[C@@]5(C)CCC(=O)C(C)(C)[C@@H]5CC[C@]43C)[C@@H]2C1`, with 30.7%.
Regarding `COc1cc(/C(=C2/O[C@@H]([C@H]3COC(C)(C)O3)[C@H]3OC(C)(C)O[C@@H]23)c2ccc3c(c2)OCO3)cc(OC)c1OC`, the growth was 86.1%.
As for `CC/C(=C(/c1ccc(O)cc1)c1ccc(OCCN2CCCCC2)cc1)c1ccc(OC)cc1`, the growth is 81.6%.
As for `COc1cccc(NC(=O)c2cccc(C3CCc4c(cc(OC)c(OC)c4OC)O3)c2)c1` (stereo not drawn), the growth was 44.2%.
As for `O=C(CCNCc1ccccc1)c1ccccc1`, the growth was 104%.
The value for `Cc1cc(-c2nnc(/C=C/c3ccc4c(c3)OCO4)o2)n[nH]1` was 10.6%; that for `O=C1Nc2c(C(=O)O)cccc2/C1=N/c1n[nH]c(=S)s1` was 79.7%.
Take `COC1OC(C(COC(C)=O)OC(C)=O)C(OC(C)=O)C(OC(C)=O)C1OC(C)=O` (stereo not drawn): the growth was 132%.
The value for `CCOC(=O)C(CC(=O)O)=C(C(=O)OCC)C(=O)OCC` was 99.6%; that for `Cc1nn(-c2ccc(Cl)cc2)c(=O)n1CCOc1ccccc1Cl` was 106%.
Then `C=C(C)[C@@H]1CC[C@]2(N=C=O)CC[C@]3(C)[C@H](CC[C@@H]4[C@@]5(C)Cc6c([nH]c7ccccc67)C(C)(C)[C@@H]5CC[C@]43C)[C@@H]12`, with 46.2%; and `CC1=C(C)C(=O)OC([C@](C)(O)[C@]2(O)CC[C@@]3(O)[C@@H]4C[C@H]5O[C@]56CC=CC(=O)[C@]6(C)[C@H]4CC[C@]23COC(=O)c2ccc(C)o2)C1` (stereo partly drawn), with -22.6% (active); and `CCN(CC)c1ccc(/C=N/NC(=O)Cc2ccc(Nc3ccnc(C(F)(F)F)c3)cc2)c(O)c1`, with 0.765% (active).
Then `Cn1c(=O)c2c(nc(Br)n2CCC(=O)Nc2ccc(F)cc2)n(C)c1=O`, with 91.8%; and `C=C(C)CCC(C)N1CCC(N2CCC(C(=O)NCCc3ccccc3)CC2)CC1` (stereo not drawn), with 27.4%; and `CC1=C(C(=O)Nc2ccccc2)C(c2ccc3c(c2)OCO3)NC(=S)N1` (stereo not drawn), with 104%.
Take `N[C@H]1CCC[C@@H]1NCCCCN1C(=O)c2cccc3cccc(c23)C1=O`: the growth was 85.5%.
As to `C=C1C(=O)O[C@H]2[C@H]1CC/C(CNC(=O)/C=C/c1ccccc1)=C\CC[C@@]1(C)O[C@@H]21`, the growth is -31.3% (active).
The value for `Clc1ccc(CN2COc3c(ccc4cccnc34)C2)cc1Cl` was -63.5% (active); that for `CCN(CC)CCCNCc1cc(-c2ccccc2)nc2cc(Cl)ccc12` was 14%.
The value for `O=C(Nc1ccccc1O)c1ccc(CNC(=O)c2sccc2Nc2ccnc(C(F)(F)F)c2)cc1` was 25.2%.
The value for `COCc1c(-c2ccc(NC(=O)Nc3cc(C(F)(F)F)ccc3F)c(F)c2)c2c(N)ncnn2c1CN1CCOCC1` was -22% (active).
